This is an account of results in the supplement of paper PMC7411640.

For this assay, the system named is MDA-MB-468. The experiment in a line: phospho-S6 immunofluorescence (DAPI-normalised), per-plate z-score; higher = higher phospho-S6 signal (less pathway suppression). Conditions: 24 h. On the procedure: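 GPCR-targeted compound library (MedChemExpress HY-L006) tested on MDA-MB-468 PTEN-null TNBC cells in 384-well plates at 0.1, 1 or 10 uM, combined with vehicle, GDC0941 450 nM or lapatinib 1 uM, for 24 h. Phospho-S6 (S240/244) immunofluorescence normalised to DAPI and expressed as a per-plate z-score; values are the mean of biological triplicates.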

Structures can show the parent of a compound that is named as a salt.

As to `O=C1c2cccc3c2[C@H](CCC3)CN1[C@@H]1CN2CCC1CC2` [Palonosetron (Hydrochloride)] (compound 10 µM), the “phospho-S6 immunofluorescence (z-score)” value runs as follows: (co-treatment: GDC0941 450 nM) -0.7; (co-treatment: lapatinib 1 uM) 0.4; (co-treatment: vehicle) -0.33.
Turning to `CCCC(=O)Nc1ccc(OCC(O)CNC(C)C)c(C(C)=O)c1` (stereo unspecified) [Acebutolol (hydrochloride)] (compound 10 µM), the “phospho-S6 immunofluorescence (z-score)” value (co-treatment: GDC0941 450 nM) came out at 1.02, the “phospho-S6 immunofluorescence (z-score)” value (co-treatment: lapatinib 1 uM) came out at 0.15 and the “phospho-S6 immunofluorescence (z-score)” value (co-treatment: vehicle) is -0.08.
For `CCCC(=O)OC(CNC(C)(C)C)COc1nsnc1N1CCOCC1` (racemic) [(RS)-Butyryltimolol] (compound 10 µM) the same measures were 0.09, -0.58 and -0.47.
With `CCNC(=O)[C@@H]1CCCN1C(=O)[C@H](CCCN=C(N)N)NC(=O)[C@H](CC(C)C)NC(=O)[C@@H](C)NC(=O)[C@H](Cc1ccc(O)cc1)NC(=O)[C@H](CO)NC(=O)[C@H](Cc1c[nH]c2ccccc12)NC(=O)[C@H](Cc1cnc[nH]1)NC(=O)[C@@H]1CCC(=O)N1` [Alarelin (Acetate)] (compound 10 µM), the “phospho-S6 immunofluorescence (z-score)” value by setting is: (co-treatment: GDC0941 450 nM) 0.86; (co-treatment: lapatinib 1 uM) -0.01; (co-treatment: vehicle) 1.
With `N=C(N)NC(=O)Cc1c(Cl)cccc1Cl` [Guanfacine (hydrochloride)] (compound 10 µM), the “phospho-S6 immunofluorescence (z-score)” value runs as follows: (co-treatment: GDC0941 450 nM) 0.64; (co-treatment: lapatinib 1 uM) 0.23; (co-treatment: vehicle) 0.38.
For `O=C(Nc1cccc2c(=O)cc(-c3nnn[nH]3)oc12)c1ccc(OCCCCc2ccccc2)cc1` [Pranlukast] (compound 10 µM) the same measures were 0.87, 0.55 and -0.36.
Turning to `CN1CCc2c(c3ccccc3n2Cc2ccccc2)C1` [Mebhydrolin (napadisylate)] (compound 10 µM), the “phospho-S6 immunofluorescence (z-score)” value (co-treatment: GDC0941 450 nM) is -0.29, the “phospho-S6 immunofluorescence (z-score)” value (co-treatment: lapatinib 1 uM) was -1.06 and the “phospho-S6 immunofluorescence (z-score)” value (co-treatment: vehicle) stood at 0.64.
Take `CNS(=O)(=O)CCc1ccc2[nH]cc(C3CCN(C)CC3)c2c1` [Naratriptan (hydrochloride)] (compound 10 µM): the “phospho-S6 immunofluorescence (z-score)” value is, setting by setting: (co-treatment: GDC0941 450 nM) -0.23; (co-treatment: lapatinib 1 uM) 0.4; (co-treatment: vehicle) 0.18.
Turning to `Cc1c(C(=O)NN2CCCCC2)nn(-c2ccc(Cl)cc2Cl)c1-c1ccc(I)cc1` (compound 10 µM), the “phospho-S6 immunofluorescence (z-score)” value is, setting by setting: (co-treatment: GDC0941 450 nM) -1.91; (co-treatment: lapatinib 1 uM) -1.68; (co-treatment: vehicle) -2.82.
`CN1CCC[C@@H]1CCO[C@](C)(c1ccccc1)c1ccc(Cl)cc1` [Clemastine (fumarate)] (compound 10 µM): the “phospho-S6 immunofluorescence (z-score)” value (co-treatment: GDC0941 450 nM) worked out at 0.73, the “phospho-S6 immunofluorescence (z-score)” value (co-treatment: lapatinib 1 uM) is -3.01 and the “phospho-S6 immunofluorescence (z-score)” value (co-treatment: vehicle) was determined as 1.46.
On to `CN(C)CCc1c[nH]c2ccc(CS(=O)(=O)N3CCCC3)cc12` [Almotriptan (malate)] (compound 10 µM), for which the “phospho-S6 immunofluorescence (z-score)” value is, setting by setting: (co-treatment: GDC0941 450 nM) 0.95; (co-treatment: lapatinib 1 uM) 0.57; (co-treatment: vehicle) 0.38.
On to `CN1CCC(OC(c2ccccc2)c2ccccc2)CC1` [Diphenylpyraline (hydrochloride)] (compound 10 µM), for which the “phospho-S6 immunofluorescence (z-score)” value is 0.68 (co-treatment: GDC0941 450 nM), 0.42 (co-treatment: lapatinib 1 uM) and -0.04 (co-treatment: vehicle).
Take `CN1CCN(C2=Nc3cc(Cl)ccc3Nc3ccccc32)CC1` [Clozapine] (compound 10 µM): the “phospho-S6 immunofluorescence (z-score)” value reads like this: (co-treatment: GDC0941 450 nM) -0.16; (co-treatment: lapatinib 1 uM) -0.32; (co-treatment: vehicle) -0.32.
As for `CC[C@H](C)[C@H](NC(=O)[C@H](Cc1ccc(O)cc1)NC(=O)[C@@H]1CCCN1C(=O)[C@@H](NC(=O)[C@@H](N)CCCCN)[C@@H](C)CC)C(=O)N[C@@H](CC(C)C)C(=O)O` [Neuromedin N] (compound 10 µM), the “phospho-S6 immunofluorescence (z-score)” value reads like this: (co-treatment: GDC0941 450 nM) 0.27; (co-treatment: lapatinib 1 uM) -0.01; (co-treatment: vehicle) -0.38.
For `C[C@@H](NCCCc1cccc(C(F)(F)F)c1)c1cccc2ccccc12` [Cinacalcet] (compound 10 µM), the “phospho-S6 immunofluorescence (z-score)” value was -5.01 (co-treatment: GDC0941 450 nM), -7.68 (co-treatment: lapatinib 1 uM) and -6.21 (co-treatment: vehicle).
As for `C[N+]1(C)[C@@H]2CC[C@H]1C[C@@H](OC(=O)C(O)c1ccccc1)C2` (stereo partly specified) [Homatropine (methylbromide)] (compound 10 µM), the “phospho-S6 immunofluorescence (z-score)” value is, setting by setting: (co-treatment: GDC0941 450 nM) 0.87; (co-treatment: lapatinib 1 uM) 1.2; (co-treatment: vehicle) 1.2.
`CC[C@@H](Nc1c(Nc2cccc(C(=O)N(C)C)c2O)c(=O)c1=O)c1ccc(C)o1` (compound 10 µM): the “phospho-S6 immunofluorescence (z-score)” value is 0.29 (co-treatment: GDC0941 450 nM), -0.41 (co-treatment: lapatinib 1 uM) and 2.26 (co-treatment: vehicle).
Turning to `CC(=O)Oc1cc(C(C)C)c(OCCN(C)C)cc1C` [Moxisylyte (hydrochloride)] (compound 10 µM), the “phospho-S6 immunofluorescence (z-score)” value was 0.49 (co-treatment: GDC0941 450 nM), -0.11 (co-treatment: lapatinib 1 uM) and -1.23 (co-treatment: vehicle).
Turning to `CN1CCN2c3ncccc3Cc3ccccc3C2C1` (stereo unspecified) [Mirtazapine] (compound 10 µM), the “phospho-S6 immunofluorescence (z-score)” value (co-treatment: GDC0941 450 nM) stood at 0.65, the “phospho-S6 immunofluorescence (z-score)” value (co-treatment: lapatinib 1 uM) was determined as 0.99 and the “phospho-S6 immunofluorescence (z-score)” value (co-treatment: vehicle) was -0.48.
In the case of `CC(C)NCC(O)COc1ccc(CCOCC2CC2)cc1` (stereo unspecified) [Betaxolol] (compound 10 µM), the “phospho-S6 immunofluorescence (z-score)” value (co-treatment: GDC0941 450 nM) amounted to 0.15, the “phospho-S6 immunofluorescence (z-score)” value (co-treatment: lapatinib 1 uM) amounted to 0.69 and the “phospho-S6 immunofluorescence (z-score)” value (co-treatment: vehicle) is -0.54.
On to `CCC(=O)O[C@]1(C(=O)CCl)[C@@H](C)C[C@H]2[C@@H]3CCC4=CC(=O)C=C[C@]4(C)[C@@]3(F)[C@@H](O)C[C@@]21C` [Clobetasol propionate] (compound 10 µM), for which the “phospho-S6 immunofluorescence (z-score)” value is -0.19 (co-treatment: GDC0941 450 nM), -0.09 (co-treatment: lapatinib 1 uM) and 0.7 (co-treatment: vehicle).
In the case of `CCc1c(C(=O)NCCc2ccc(N3CCCCC3)cc2)[nH]c2ccc(Cl)cc12` (compound 10 µM), the “phospho-S6 immunofluorescence (z-score)” value was -1.02 (co-treatment: GDC0941 450 nM), -0.3 (co-treatment: lapatinib 1 uM) and 0.27 (co-treatment: vehicle).
For `O=C(CCCN1CCN(c2ccccn2)CC1)c1ccc(F)cc1` [Azaperone] (compound 10 µM) the same measures were 0.08, 0.77 and 0.8.
Turning to `CNC[C@H](O)c1cccc(O)c1` [(R)-(-)-Phenylephrine (hydrochloride)] (compound 10 µM), the “phospho-S6 immunofluorescence (z-score)” value reads like this: (co-treatment: GDC0941 450 nM) 0.67; (co-treatment: lapatinib 1 uM) 1.18; (co-treatment: vehicle) 1.13.
With `O=c1ccccn1CC1(O)CCN(Cc2ccccc2)CC1` (compound 10 µM), the “phospho-S6 immunofluorescence (z-score)” value (co-treatment: GDC0941 450 nM) was determined as 0.52, the “phospho-S6 immunofluorescence (z-score)” value (co-treatment: lapatinib 1 uM) is -0.19 and the “phospho-S6 immunofluorescence (z-score)” value (co-treatment: vehicle) turned out to be 0.48.
Consider `CC(O)Cn1cnc2c1c(=O)n(C)c(=O)n2C` (stereo unspecified) [Proxyphylline] (compound 10 µM), for which the “phospho-S6 immunofluorescence (z-score)” value is, setting by setting: (co-treatment: GDC0941 450 nM) 0.64; (co-treatment: lapatinib 1 uM) 0.19; (co-treatment: vehicle) -0.72.
For the molecule `O=C(Nc1cccc2c(=O)cc(-c3nnn[nH]3)oc12)c1ccc(OCCCCc2ccccc2)cc1` [Pranlukast (hemihydrate)] (compound 10 µM), the “phospho-S6 immunofluorescence (z-score)” value stood at 1.61 (co-treatment: GDC0941 450 nM), 1.07 (co-treatment: lapatinib 1 uM) and 0.31 (co-treatment: vehicle).
With `COC(=O)[C@@H]1[C@H]2C[C@H]3c4[nH]c5ccccc5c4CCN3C[C@@H]2CC[C@@H]1O` [Yohimbine (Hydrochloride)] (compound 10 µM), the “phospho-S6 immunofluorescence (z-score)” value (co-treatment: GDC0941 450 nM) was 0.62, the “phospho-S6 immunofluorescence (z-score)” value (co-treatment: lapatinib 1 uM) turned out to be 0.56 and the “phospho-S6 immunofluorescence (z-score)” value (co-treatment: vehicle) was found to be 1.59.
As for `CCN(CCCc1ccccc1)CCCc1ccccc1` [Alverine (citrate)] (compound 10 µM), the “phospho-S6 immunofluorescence (z-score)” value reads like this: (co-treatment: GDC0941 450 nM) -0.52; (co-treatment: lapatinib 1 uM) -1.04; (co-treatment: vehicle) 0.02.
For `Cn1c(SCC(=O)N2CCC[C@H]2C(=O)Nc2ccccc2-c2ccccc2)nc2ccccc21` (compound 10 µM), the “phospho-S6 immunofluorescence (z-score)” value runs as follows: (co-treatment: GDC0941 450 nM) 0.08; (co-treatment: lapatinib 1 uM) 1.59; (co-treatment: vehicle) 0.81.
`N#Cc1cc(NC(=O)C(=O)O)c(Cl)c(NC(=O)C(=O)O)c1` [Lodoxamide] (compound 10 µM): the “phospho-S6 immunofluorescence (z-score)” value turned out to be 0.92 (co-treatment: GDC0941 450 nM), 0.6 (co-treatment: lapatinib 1 uM) and 0.66 (co-treatment: vehicle).
Consider `CN(C)CCc1c[nH]c2ccc(C[C@H]3COC(=O)N3)cc12` [Zolmitriptan] (compound 10 µM), for which the “phospho-S6 immunofluorescence (z-score)” value runs as follows: (co-treatment: GDC0941 450 nM) 0.87; (co-treatment: lapatinib 1 uM) 0.6; (co-treatment: vehicle) -0.48.
As for `CCOC(=O)N1CCC(=C2c3ccc(Cl)cc3CCc3cccnc32)CC1` [Loratadine] (compound 10 µM), the “phospho-S6 immunofluorescence (z-score)” value was -1.77 (co-treatment: GDC0941 450 nM), -0.82 (co-treatment: lapatinib 1 uM) and -1.25 (co-treatment: vehicle).
Take `Cc1nn(C)c2c1C(c1ccc(C(F)(F)F)cc1)C(C#N)=C(N)O2` (stereo unspecified) (compound 10 µM): the “phospho-S6 immunofluorescence (z-score)” value is -1.17 (co-treatment: GDC0941 450 nM), 2.28 (co-treatment: lapatinib 1 uM) and 2.57 (co-treatment: vehicle).
Regarding `O=c1ccc2ccc(OCCCCN3CCN(c4cccc5sccc45)CC3)cc2[nH]1` [Brexpiprazole] (compound 10 µM), the “phospho-S6 immunofluorescence (z-score)” value reads like this: (co-treatment: GDC0941 450 nM) -5.22; (co-treatment: lapatinib 1 uM) -6.92; (co-treatment: vehicle) -4.57.
As for `COc1ccccc1Oc1c(NS(=O)(=O)c2ccc(C(C)(C)C)cc2)nc(-c2ncccn2)nc1OCCO` [Bosentan (hydrate)] (compound 10 µM), the “phospho-S6 immunofluorescence (z-score)” value reads like this: (co-treatment: GDC0941 450 nM) 0.28; (co-treatment: lapatinib 1 uM) 0.22; (co-treatment: vehicle) 0.34.
Turning to `CCCC1O[C@@H]2C[C@H]3[C@@H]4CCC5=CC(=O)C=C[C@]5(C)[C@H]4[C@@H](O)C[C@]3(C)[C@]2(C(=O)CO)O1` (stereo partly specified) [Budesonide] (compound 10 µM), the “phospho-S6 immunofluorescence (z-score)” value is -0.53 (co-treatment: GDC0941 450 nM), -0.12 (co-treatment: lapatinib 1 uM) and -0.2 (co-treatment: vehicle).
